The values below come from ChEMBL document CHEMBL3988442, “University of Dundee, Small-Polar-MMV Screening Library” (2021).

In all, about 48,000 compounds went through this assay and about 13,000 (27%) showed an effect of 50% or more. This is one part of the list.

The subject of the test is Wolbachia pipientis. The experiment in a line: Anti-Wolbachia Cell-Based Screen. Details: scale not given: in the data most compounds retested in dose-response had high values. Particulars: 5 µM. The test is classed as functional.
As to `CC(C(=O)NCC(C)(C)c1ccc2c(c1)OCCO2)n1cncn1` (stereo unspecified), the “Percent Effect” value is reported as 97.81%.

`O=C(NC1CCS(=O)(=O)C1)c1cn(C2CC2)c(=O)c2ccccc12` (stereo unspecified): the “Percent Effect” value is 92.4%.

In the case of `CC(OCc1ccccc1)C(=O)NCc1ccc(N(C)C)cc1` (stereo unspecified), the “Percent Effect” value worked out at 130.9%.

Consider `COCCNC(=O)CCNC(=O)c1ccc(N2CCC(C)=N2)cc1`, for which the “Percent Effect” value was -2.111%.

Regarding `O=C(NCCCOC1CCCCC1)C1NCCc2[nH]cnc21` (stereo unspecified), the “Percent Effect” value came to -2.739%.

With `Cc1cccc(O[C@H]2COCCN(Cc3sc(C)nc3C)C2)n1`, the “Percent Effect” value was 12.2%.

Regarding `CCCS(=O)(=O)N1CCN(c2cc(-n3ccnc3)nc(C)n2)CC1`, the “Percent Effect” value is listed as -9.543%.

With `Cc1cccc(CCC(=O)N2CCCC(c3cc(C(N)=O)[nH]n3)C2)c1` (stereo unspecified), the “Percent Effect” value is on record as 2.373%.

Regarding `Cn1ccnc1C(NCc1csc(Br)c1)c1ccccc1` (stereo unspecified), the “Percent Effect” value is given as -0.294%.

Take `O=C(C1CC1)N1CCC(c2nc(-c3ccccc3)n[nH]2)CC1`: the “Percent Effect” value was -8.829%.

As for `COCCNc1ncc(-c2cccc(F)c2)c(-c2nccn2C)n1`, the “Percent Effect” value turned out to be 111.1%.

Turning to `CCc1cc(NC2CCN(CC(N)=O)CC2)nc(N2CCCCC2)n1`, the “Percent Effect” value is reported as 3.351%.

As for `O=C(NC1CCCC1)N1CCCC(c2nccn2Cc2ccncc2)C1` (stereo unspecified), the “Percent Effect” value was found to be -3.815%.

`Cc1csc(CNC(=O)Cc2ccc3c(c2)OCCO3)n1`: the “Percent Effect” value is recorded as -1.573%.

With `c1cc(-c2cnccn2)cc(-c2ccn(CCN3CCCCC3)n2)c1`, the “Percent Effect” value is 11.58%.

Regarding `CCOc1cc(F)ccc1NS(=O)(=O)c1cc(C)c(C(=O)O)s1`, the “Percent Effect” value is 9.69%.

Take `CN(Cc1ccco1)Cc1cncc2c1CCN(S(C)(=O)=O)C2.Cl.Cl`: the “Percent Effect” value came out at 114%.

On to `Cc1nn(C)cc1CN(C)Cc1cc2c(cc1OC(F)F)OCO2`, for which the “Percent Effect” value is listed as 5.231%.

Turning to `Cn1cccc1CNC(=O)CCCc1nnc2ccccn12`, the “Percent Effect” value is on record as 14.24%.

Regarding `CC(C(=O)NC1CC1)S(=O)(=O)Cc1csc(-c2cccs2)n1` (stereo unspecified), the “Percent Effect” value is recorded as -10.04%.

Turning to `COCCN(C)C[C@@H]1CN(c2cc(C)nc3ccccc23)C[C@@H]1CO`, the “Percent Effect” value was 85.76%.

On to `CCC(C#N)NC(=O)COC1CCCCC1` (stereo unspecified), for which the “Percent Effect” value is listed as 0.5871%.

For `c1ccc(CCCN2CC[C@H](c3nnc(-c4cccnc4)o3)C2)cc1`, the “Percent Effect” value worked out at 5.165%.

Regarding `CCN(CC)Cc1cc(C(=O)N2CC(C)(C)[C@@](C)(O)C2)c(C)o1`, the “Percent Effect” value is reported as -3.4%.

In the case of `Cc1cccc(CC(=O)NCCCOC(C)C)c1`, the “Percent Effect” value is reported as 4.055%.

Consider `Cc1cc(C)n(C2CN(CC(O)COc3ccc(F)cc3)C2)n1` (stereo unspecified), for which the “Percent Effect” value was 3.815%.

Turning to `CCc1nccc(CN2CCCC(c3nn(C)c(=O)n3CC)C2)n1` (stereo unspecified), the “Percent Effect” value is 16.29%.

On to `CN(C)C(=O)c1ccc(OC2CCOCC2)cc1`, for which the “Percent Effect” value is listed as 14.67%.

For `COc1ncc(C2(O)CCN(Cc3cccc(F)c3F)CC2)c(OC)n1.Cl`, the “Percent Effect” value stood at 130.5%.

For `CSc1ccc(NC(=O)NCC(O)C2CC2)cc1F` (stereo unspecified), the “Percent Effect” value is listed as -6.513%.

As to `CN(Cc1ccccc1)C1(C(=O)NCC(N)=O)Cc2ccccc2C1`, the “Percent Effect” value worked out at -1.712%.

As to `COc1ccc(CC(C)(O)CNC(=O)Cc2cccs2)cc1` (stereo unspecified), the “Percent Effect” value was found to be 5.181%.

Turning to `O=C(NCc1cn2c(n1)CN(Cc1cccnc1)CC2)C1CCC1.O=C(O)C(F)(F)F.O=C(O)C(F)(F)F`, the “Percent Effect” value was -2.2%.

Take `CCN(CC)CCNC(=O)CCc1c(C)nn(-c2cccc(Cl)c2)c1C`: the “Percent Effect” value was 114.7%.

With `O=C(CCCOc1ccccc1)N1CCCC1Cn1cccn1` (stereo unspecified), the “Percent Effect” value is 116.1%.

Consider `Cc1nc(CN2CCN(Cc3nccn3C)CC2)no1`, for which the “Percent Effect” value is listed as 1.161%.

Turning to `CN1CCc2c(NC(=O)NCc3ccccc3Cl)cccc21`, the “Percent Effect” value was -4.639%.

With `COCCN1CCN(S(=O)(=O)c2ccccc2)Cc2cccnc21.O=C(O)C(F)(F)F`, the “Percent Effect” value was found to be 100.4%.

As to `CC(=O)NCC1CCCN(C(=O)Cc2c(C)noc2C)C1` (stereo unspecified), the “Percent Effect” value is given as 118.6%.

Turning to `CC(C)S(=O)(=O)CC(=O)NCC(Cc1ccc(F)cc1)C(N)=O` (stereo unspecified), the “Percent Effect” value is 124.5%.

With `CC(C)N1CCC(c2cnc(-c3cn[nH]c3)cn2)CC1`, the “Percent Effect” value worked out at 107.4%.

Take `COc1ccccc1C1(CNc2cc(C(=O)N(C)C)ccn2)CC1`: the “Percent Effect” value was -1.454%.

As to `Cc1cc(N2CCC(c3nnc(CN(C)C)n3C3CC3)CC2)ccn1`, the “Percent Effect” value is 1.365%.

As to `COCCCC(=O)NS(=O)(=O)c1ccc2c(c1)OCCCO2`, the “Percent Effect” value turned out to be -8.462%.

For `CN1CCN(Cc2cn3c(n2)CN(CC2CC2)CC3)CC1`, the “Percent Effect” value is on record as 0.4207%.

Take `CC(C)C(=O)N1CCc2nc(C(=O)Nc3cccnc3)sc2CC1`: the “Percent Effect” value is 0.3042%.

For the compound `Cc1nn(C)c(Cl)c1C1CCCN1C(=O)c1nccnc1N` (stereo unspecified), the “Percent Effect” value is -5.243%.

Take `COc1ccc(CNC[C@H]2COCc3nc4cccnc4n32)cn1`: the “Percent Effect” value stood at 2.273%.

For the compound `COC(=O)c1ccc(S(=O)(=O)NC2CNC(=O)C2)cc1` (stereo unspecified), the “Percent Effect” value worked out at 131%.

Take `CCC[C@H]1CN(Cc2cc(C)no2)C[C@@H]1NC(=O)C1(COC)CCC1`: the “Percent Effect” value came out at -6.466%.

`NC(=O)NC1CCN(Cc2ccc3c(c2)CCC3)CC1`: the “Percent Effect” value is -13.21%.

On to `CCNC(=O)[C@@H]1C[C@H](N)CN1C(=O)CCc1ccccc1Cl`, for which the “Percent Effect” value came to -6.305%.

In the case of `COCCNC(=O)Cn1nc(C(C)C)c2cnn(C(C)(C)C)c2c1=O`, the “Percent Effect” value was -0.4126%.

Regarding `CCCN1CCC(N2CCN(c3cc(C)nc(COC)n3)CC2)CC1`, the “Percent Effect” value was -8.34%.

As for `Cc1cnc(N2C[C@H]3C[C@H](C(=O)N4CCN(C)CC4)N(C)[C@H]3C2)nc1.O=C(O)C(F)(F)F.O=C(O)C(F)(F)F.O=C(O)C(F)(F)F`, the “Percent Effect” value is 1.417%.

Turning to `O=C(CCn1nc(C(=O)Nc2ccccc2)ccc1=O)Nc1nccs1`, the “Percent Effect” value is 112.6%.
